About 420 (0.61%) of roughly 69,000 compounds showed an effect of 50% or more. The list comes from a sample in which strong results are over-represented; it also holds similar structures and randomly drawn compounds.
Biological target: T1, Histidine--tRNA ligase (Leishmania infantum) (UniProt A4I591)
T1 sequence (whole entry): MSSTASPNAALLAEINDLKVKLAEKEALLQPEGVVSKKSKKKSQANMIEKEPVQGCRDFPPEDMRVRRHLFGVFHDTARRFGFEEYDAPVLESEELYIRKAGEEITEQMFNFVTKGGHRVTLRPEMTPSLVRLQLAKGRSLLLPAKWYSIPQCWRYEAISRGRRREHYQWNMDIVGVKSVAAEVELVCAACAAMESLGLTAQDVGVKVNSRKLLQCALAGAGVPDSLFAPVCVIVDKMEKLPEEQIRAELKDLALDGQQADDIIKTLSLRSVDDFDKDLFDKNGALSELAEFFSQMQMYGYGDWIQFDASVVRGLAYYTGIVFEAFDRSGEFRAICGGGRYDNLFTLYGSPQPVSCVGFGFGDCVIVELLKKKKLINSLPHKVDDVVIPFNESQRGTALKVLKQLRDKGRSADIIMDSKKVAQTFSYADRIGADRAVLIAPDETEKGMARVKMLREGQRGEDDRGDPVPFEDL
Test: Leishmania infantum Histidine tRNA synthetase (LdHisRS)
Type: functional
Design: scale not given: in the data most compounds retested in dose-response had high values
Conditions: 30 µM

SMILES | Percent Effect
Cc1noc(C)c1CNc1c(N2CCCC2)cccc1N1CCCC1 | 84%
O=C(NC1CC1)[C@@H]1C[C@@H]2CCN(Cc3ccccc3)C[C@@H]2O1 | -7%
O=C1[C@H]2CN(Cc3ccccc3)C[C@H]2CN1CCN1CCCC1 | 17.3%
COc1cc(CNc2cnn(C)c2)cc2c1OCCO2 | 53.6%
CC(C)c1nnc(NC(=O)N2CCN(C)CC2c2ccccc2)s1 (configuration not stated) | 4.17%
Brc1cccc(C2(CNCc3cc[nH]c3)CCOCC2)c1 | 40.9%
Cn1cc(CNc2cnn(CC3CCCO3)c2)c(-c2ccncc2)n1 (configuration not stated) | 30.7%
Cc1ccc(-n2cc(CN3CCN(C)[C@@H]4CS(=O)(=O)C[C@@H]43)cn2)cc1 | 11.4%
CCC1CN(CC(=O)N2CCC2)CCN1CCOC (configuration not stated) | 28.6%
Cn1ccnc1CN1C(=O)CO[C@H]2CN(CCCc3ccccc3)C[C@H]21 | 17.6%
CCn1nnc2c1C(COC)CN(Cc1cccs1)C2 (configuration not stated) | 13.5%
CC(C)C(=O)N1CCN(C(=O)c2cc(Cl)no2)[C@H]2CS(=O)(=O)C[C@H]21 | 1.61%
CCNc1cc(N2CCN(C(=O)c3ccc(OC)cc3)CC2)nc(C)n1 | 2.4%
Cc1cnc(NC(=O)c2csc(NC3CCCC3)n2)s1 | 21.4%
COc1ccccc1C1CC(=O)Nc2c1c(=O)[nH]n2C1CCCC1 (configuration not stated) | 14.3%
CN(C)CCN1CCO[C@@H]2CN(C(=O)Cc3ccsc3)CC[C@@H]2C1 | 10%
Cc1n[nH]c(C)c1-c1cc(-c2ccc[nH]2)nc(N)c1C#N | 27.5%
O=C(Nc1nccs1)c1csc(NC2CCCC2)n1 | 66.3%
COc1ccc(NC(=O)N2CCCC2c2ccncc2)cn1 (configuration not stated) | 13.2%
c1cnnc(N2CCCC(NCc3nc(-c4cccs4)no3)C2)c1 (configuration not stated) | 24.7%
COCc1nc2cc(NCc3ccc(CO)o3)ccc2o1 | 86.6%
Cc1nnc(NCCc2coc(-c3ccc(F)cc3)n2)c(C#N)c1C | 48.6%
CNc1nc2c(s1)C(c1ccc(Cl)cc1Cl)CC(=O)N2 (configuration not stated) | 62.5%

SMILES | Percent Effect
CC(C)(C)SCCN1CC(=O)N2CC[C@@H](O)C[C@H]2C1=O | 10.6%
COc1ccc(CNC(=O)Nc2ccc(S(=O)(=O)C(F)F)cc2)cc1 | 18.3%
Fc1ccc(OCc2noc(CN3CCc4cncnc4C3)n2)cc1 | 61.6%
O=C(O)C1c2nc[nH]c2CCN1Cc1ccccc1-c1ccccc1 (configuration not stated) | 28.8%
CN(CCCOc1ccccc1Cl)C(=O)CN1C[C@@H]2CC[C@H](CC1=O)N2 | 17.7%
COCCc1ncc(-c2c(C#N)c(N)nc3c2CCc2[nH]ccc2-3)cn1 | 103%
Cc1cnc(N2C[C@@H]3[C@@H](C(=O)NCC(C)C)CCS(=O)(=O)[C@@H]3C2)nc1 | 12.3%
Cc1cnccc1-c1cnn(CCNC(=O)c2ccccn2)c1C1CC1 | 4.25%
CN1[C@@H](C(=O)NCC2CC2)C[C@@H]2CN(Cc3ccco3)C[C@@H]21 | 17.1%
COc1cccn(CC(=O)N(C)CCSC)c1=O | 32%
NC(=O)NC(=O)CCN1CCN(CC2CC2)c2ccccc21 | 81.2%
Cc1nn(CCC#N)c(C)c1[C@@H]1C=C[C@@H](NCc2ccc(F)cc2)C1 | 25%
CCn1cc(-c2cc(-c3ccn(C)c3)nc(N)c2C#N)cc1C#N | 10.4%
Fc1cnc(N2CCC3(CC2)CC(OCc2cccnc2)CO3)nc1 (configuration not stated) | 8.77%
COC[C@]12COC[C@H]1CN(Cc1ccc3c(c1)OCO3)C2 | 1.98%
O=C(NCc1cnn2cccnc12)c1cccc(CC2CCNCC2)c1 | 60%
CS(=O)(=O)NC[C@@H]1OC[C@H]2CN(C(=O)c3ccc[nH]3)CC[C@H]21 | -383%
CC(CCc1ccccc1)NC(=O)Nc1cnn(CC(N)=O)c1 (configuration not stated) | 24.3%
Cc1cc(CN2CCc3cncnc3C2)on1 | 24%
c1ccc(CN2CC[C@@H]3O[C@H](COCc4ccncc4)CC[C@@H]32)nc1 | 10.9%
COc1ccc(-c2noc(CN3CCc4cncnc4C3)n2)cc1 | 50.4%
CNc1nc2c(s1)C(c1ccccc1F)CC(=O)N2 (configuration not stated) | 70%
CSCC(=O)N1C[C@H]2CC[C@@H]1CN(Cc1ccccc1)C2 | 26.9%

SMILES | Percent Effect
CC(C)C(=O)N1CC[C@H]2N(C)CC[C@@]2(C(=O)Nc2ccccc2)CC1 | 2.7%
CCN1C[C@H]2C3(CCN(S(=O)(=O)CC)CC3)CC[C@@]2(C(=O)N(C)C)C1 | 7.69%
COCC(=O)N1CC[C@@H]2CN(Cc3cccc(Cl)c3)S(=O)(=O)[C@@H]2CC1 | 3.77%
COC[C@@]12CCO[C@@H]1CCN(C(=O)Cc1ccccc1F)C2 | 11.4%
CCc1nccn1-c1cccc(C2CCCN(C3CCCCC3)C2)n1 (configuration not stated) | 42%
O=C1N(Cc2ccccn2)C[C@H]2CN(S(=O)(=O)c3ccccc3)CCN12 | 24.3%
N#Cc1ccsc1N1CCC(Sc2ncc[nH]2)C1=O (configuration not stated) | 20.4%
COCCN1CCCC(C)(c2cc(O)[nH]n2)C1 (configuration not stated) | 47.1%
COCCN1C(=O)[C@H]2CC[C@@H]1CN(C(=O)COc1ccc(F)c(Cl)c1)C2 | -13.3%
CC(C)Cn1cncc1CNC(=O)c1cccc(CC2CCNCC2)c1 | 25.6%
CNC(=O)[C@@H]1CC[C@@H]2[C@@H](CCN2Cc2cn(C)c3ccccc23)O1 | 13.2%
Cc1cc(C(=O)N2C[C@H]3CC[C@@H]2CN(C)C3)ccc1Cl | 7.14%
COC[C@@H]1CC[C@H]2[C@H](CCN2S(=O)(=O)c2ccc(C)cc2)O1 | 2.65%
O=C([C@H]1C[C@H]2OCC[C@H]2N(CCc2ccccc2)C1)N1CCCCO1 | 9.02%
CCCn1nc2c(cc1=O)CN(CC(=O)N(C)c1nccs1)CC2 | 24.6%
Cc1noc(C)c1C(=O)N1C[C@H]2CCC[C@@]2(COc2ccccn2)C1 | 17.6%
CCc1ccccc1OCCN(C)C(=O)CN1CCCC1 | 22.2%
CS(=O)(=O)N[C@@H]1CN(C(=O)c2cccnc2)[C@@H]2CCCO[C@@H]21 | 8.26%
NC(=O)c1cc(-c2cccc(C(=O)O)c2)cs1 | 15.8%
Cn1cc(NC(=O)c2ccccn2)cc(Cl)c1=O | 10.3%
CC(C)Oc1cccc(CN(C)C(=O)Nc2cccn(C)c2=O)c1 | 13.9%
CN1CCN(c2cccc(NC(=O)NCc3csc(N(C)C)n3)c2)C1=O | 64.7%
NC(=O)c1ccc(N2CCCCC2)c(NC(=O)c2ccc(F)cc2Cl)c1 | 65.6%

SMILES | Percent Effect
Cn1cc(NS(=O)(=O)c2ccc(C(F)(F)F)cc2)ccc1=O | 38.2%
Cc1nc(CN(C)C2CCN(Cc3nc4ccccc4s3)C2)no1 (configuration not stated) | 25.8%
CCCc1ccc(CN2CCN(c3ncccn3)[C@@H]3CS(=O)(=O)C[C@@H]32)o1 | 13.2%
Cc1cc(C)n(C2CN(CC(=O)N(C)Cc3ccsc3)C2)n1 | 43.8%
CCN1CCN(Cc2c(-c3ccco3)[nH]c3ncccc23)CC1 | 4.35%
Cc1cc(C(=O)N2C[C@H]3CC[C@@H]2CN(Cc2ccccn2)C3)nc(N)n1 | -4.84%
Cn1cc(-c2c(C#N)c(N)nc3c2CCc2[nH]ccc2-3)cc1C#N | 68.4%
CN(CCOc1ccccc1)C(=O)Nc1cccn(C)c1=O | 112%
Cc1nc(CN2C[C@@H]3CN(C(=O)c4cccn4C)C[C@@H]3C2)cs1 | -1.92%
Cc1nc(CN(C)C2CCN(Cc3ccc4ccccc4n3)C2)no1 (configuration not stated) | 53.1%
CC(=O)N1[C@H](Cn2cncn2)C[C@@H]2CN(Cc3cccnc3)CC[C@@H]21 | 13.9%
c1ccc(-c2cc(CN3C[C@@H]4CC[C@H](C3)N(CC3CC3)C4)on2)cc1 | 26.7%
Cc1ccccc1CC(C)(C)NC(=O)COc1cccc(C(N)=O)c1 | 22.1%
O=C1CN(C(=O)c2cc(-c3ccco3)nc3c(Cl)cccc23)CCN1 | 81.7%
COc1c(NC(=O)N(C)CCOc2ccccc2)c(C)nn1C | 24.1%
COc1cc(CO)c(OC)c2c1OCO2 | 18.3%
COC[C@]12COC[C@H]1CN(S(=O)(=O)c1cccnc1)C2 | 14%
COCCN1CCCn2cnc(CNC3CCCC3)c2C1 | 77.8%
Cn1nc2c(cc1=O)CN(CC(=O)Nc1cc(C(C)(C)C)no1)CC2 | 112%
COc1cccc(CNc2nc(N3CCOCC3)ns2)c1OC | 13.5%
CCCN1CCC(NC(=O)Nc2ccc(OC)c(OC)c2)CC1 | 1.33%
O=C(Nc1cccn(CC(F)(F)F)c1=O)c1ccncc1F | 17.1%
O=C1N(Cc2cccnc2)C[C@H]2CN(S(=O)(=O)c3ccccc3)CCN12 | 13.5%

SMILES | Percent Effect
Cc1ccc(N2C[C@H]3OCC[C@H]3[C@H](C(=O)NCC3CC3)C2)nn1 | 0%
O=C(c1ccc(F)cc1)N1C[C@H]2CCC[C@@]2(COCc2ccncc2)C1 | 18.6%
CSCC(C)NS(=O)(=O)c1ccc(C)c(N(C)C)c1 (configuration not stated) | 19.3%
COc1cccc(CN2CC(=O)N(c3ccccc3C)CC2C)c1OC (configuration not stated) | 38.5%
CN(Cc1nc(N)c2ccccc2n1)CC1CCCN1c1cccnn1 (configuration not stated) | 21.3%
Cc1cc(C(=O)N2C[C@@H]3COC[C@]3(CN(C)C)C2)sc1C | -39.3%
Cc1nnc([C@]23COC[C@H]2CN(Cc2cnn(C)c2)C3)o1 | 27.4%
CCN(CCN1CCOCC1)C(=O)c1cccnc1 | 5.71%
CN(C)c1nc(CNC(=O)Nc2cccc([S+](C)[O-])c2)cs1 (configuration not stated) | 27.1%
Cc1ccccc1C(=O)NCc1ccc(N2CCNC(=O)C2)cc1 | 44.2%
Cc1cc(=O)n(C)cc1NC(=O)Cc1cc(F)ccc1F | 107%
CN(C)CCNC(=O)[C@H]1C[C@@H]2CN(C(=O)NC3CCCC3)C[C@H]1O2 | 8.62%
Cc1ncsc1CN1C[C@@H]2CCCO[C@@H]2[C@H](N(C)C(C)C)C1 | 14%
CC1=N[C@@]2(CC[C@@H]3CN(C(=O)NC(C)C)C[C@@H]32)C(=O)N1CC1CC1 | 11.1%
COCCCN1CCc2cncnc2C1 | 50.6%
Cc1nccn1CCCn1cncc1-c1ccc2c(c1)CC(C)N2C (configuration not stated) | 65.8%
Cc1ccc(N(C)[C@@H]2CC[C@@H]3CN(C(=O)CC4CCOCC4)C[C@@H]32)nn1 | 12.8%
CC(=O)N1CCN(c2ccccc2CNc2ccc3[nH]ncc3c2)CC1 | 57.5%
COc1cccc2c1ccn2CC(=O)N1CCCC(C(=O)O)C1 (configuration not stated) | 7.89%
Cc1cc(C(=O)Nc2cccn(Cc3ccc(F)cc3)c2=O)on1 | 84.1%

Source: ChEMBL document CHEMBL3988442, “University of Dundee, Small-Polar-MMV Screening Library” (2021)
